# This is a sample that favours compounds with a hit; in the whole collection about 8.5% have one here.
# NPSR antag = antagonists of human neuropeptide S receptor cAMP signaling | Q6W5P4 | actives 1% (n = 220,000) | AID 1461 | Potency, µM (titrated, usually from 38.3 µM), without a hit: at the top dose activity change, negative = inhibition, usual class: inhibitors | CHO-NPSR cells, cAMP TR-FRET, antagonist mode; also: potency is read from the fitted curve at half-maximal effect; nearly all actives have a fitted effect of over 50% in size
# KDM4E inh = JMJD2E (human) inhibition; B2RXH2; JMJD2E catalytic domain, FDH-coupled NADH fluorescence (FDH is formaldehyde dehydrogenase); Potency, µM (titrated, usually from 57.1 µM), without a hit: at the highest dose activity change, negative = inhibition, hits mostly inhibitors; actives 1.6% (n = 230,000); active = well fitted inhibition curve with a large enough effect, not every such curve was filed as active; inconclusive = small, poorly fitted or top-dose-only effect, or another doubt; inactive = no such curve, though single readings can be large or run the other way;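 also: potency is read from the fitted curve at half-maximal effect; 0% = wells with enzyme and -100% = buffer wells without enzyme; nearly all actives have a fitted effect of over 50% in size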
# Target sequence (B2RXH2 1-337 limits assumed): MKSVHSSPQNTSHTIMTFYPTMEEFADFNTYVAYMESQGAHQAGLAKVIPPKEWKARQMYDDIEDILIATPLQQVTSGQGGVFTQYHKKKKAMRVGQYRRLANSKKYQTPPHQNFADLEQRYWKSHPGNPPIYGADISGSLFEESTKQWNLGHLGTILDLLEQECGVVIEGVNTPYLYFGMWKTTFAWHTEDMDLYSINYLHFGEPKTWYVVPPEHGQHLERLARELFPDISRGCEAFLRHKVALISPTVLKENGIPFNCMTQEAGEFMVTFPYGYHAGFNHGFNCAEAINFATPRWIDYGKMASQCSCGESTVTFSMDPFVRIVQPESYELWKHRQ
# Sfp inh = inhibitors of Bacillus subtilis Sfp phosphopantetheinyl transferase | Q9F4F7 | Potency, µM, without a hit: largest response in the series, negative = inhibition, usual class: inhibitors | AID 1490 | Biochemical Sfp PPTase activity, qHTS | actives 3.5% (n = 310,000);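 also: the enzyme is Sfp with the accession as filed and its product quenches rhodamine fluorescence; potency is read from the fitted curve at half-maximal effect; 0% = enzyme reaction without inhibitor and -100% = no enzyme wells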
#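 With Hepes-Na pH 7.6 buffer containing 10 mM MgCl2, Sfp (15 nM) modified BHQ-2-YbbR (12.5 uM) using rhodamine-CoA (5 uM). Two reads 30 minutes apart at 525/598 nm yielded each well's rate.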
# ALDH1A1 block = ALDH1A1 (human) enzyme inhibition. actives 7.3% (n = 220,000). Purified ALDH1A1, NADH fluorescence, propionaldehyde substrate. P00352. Potency, µM (series often up to 75.3 µM), for inactives: at the top dose activity, negative = inhibition, hits mostly inhibitors; active = well fitted inhibition curve with a large enough effect, not every such curve was filed as active; inconclusive = small, poorly fitted or top-dose-only effect, or another doubt; inactive = no such curve, though single readings can be large or run the other way;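 also: potency is read from the fitted curve at half-maximal effect; plate controls were no enzyme wells and a reference inhibitor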
# RGS12 GoLoco inh = inhibitors of human Gai1-RGS12 GoLoco interaction (red fluorophore); P63096; Gai1:RGS12 GoLoco peptide FP, rhodamine, 10 min; actives 0.44% (n = 230,000); Potency, µM (series often up to 61.6 µM), for inactives: top-dose activity, negative = inhibition, hits mostly inhibitors; active = well fitted inhibition curve with a large enough effect, not every such curve was filed as active; inactive = no such curve, though single readings can be large or run the other way; also: potency is read from the fitted curve at half-maximal effect; nearly all actives have a fitted effect of over 30% in size
# FBPA coupling cs = inhibits coupling enzyme system, counter-screen for aldolase hits; coupling enzyme system counterscreen, AmpLite Red fluorescence; activity change, negative = inhibition, % at 58.2 µM, hits read low; actives 0.67% (n = 290,000); in the data active = activity change below about -30%
#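 Final compound at 57.5 uM, incubated 10 min at RT with coupling enzyme reagent (glyceraldehyde-3-phosphate), then 20 min with substrate and AmpLite Red detection. Fluorescence read at 525/598 nm; tests interference with the coupling assay, not aldolase inhibition.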
# Numbers without * were called inactive; u = inconclusive; x = no result given; [ ] = dose if it differs, or a comment. Unless noted, calls follow the shape of the dose curve; as a rule, active = well fitted curve in the direction sought with a large enough effect; inconclusive = small, poorly fitted or top-dose-only effect, or another doubt; inactive = no such curve, though single readings can be large; an effect the other way counts as inactive or inconclusive. Unless noted, % is scaled to controls: 0 for no effect and ±100 for the full control effect.
SMILES,NPSR antag,KDM4E inh,Sfp inh,ALDH1A1 block,RGS12 GoLoco inh,FBPA coupling cs
CCc1c(C)[nH]c2ccc(OC)cc2c1=S,2.9%,u,10µM*,u,3.8%,-3.3
O=C(NN=C1C2CC3CC1CC(Cl)(C3)C2)c1cccs1,7.8%,-7.5%,-6.3%,3.16µM*,4.2%,1.3
O=c1cc(O)c2ccc(O)cc2o1,-5.9%,u,-8.9%,u,6.2%,-0.3
Cc1ccc(S(=O)(=O)Cn2nnnc2C(C(C)C)N2CCC(C(N)=O)CC2)cc1 (configuration not stated),x,x,-5.7%,x,x,-2.5
COC(=O)c1cn(C(=O)c2ccc(Br)o2)c2ccccc12,2.6%[46.1 µM],-1.7%,11.0%,31.6µM*,-9.2%,4.2
O=C(Nc1cc(S(=O)(=O)N2CCOCC2)ccc1O)c1ccc2c(c1)S(=O)(=O)c1ccccc1C2=O,-9.3%,-9.5%,20µM*,1.12µM*,1.4%,4.3
CCCCCCCC#Cc1ccccc1/C=N/S(=O)C(C)(C)C (configuration not stated),x,x,1.5%,21.4%[13.5 µM],x,1.1
Cc1cc2nc(/C(C#N)=C\c3ccc(-c4ccccc4C(=O)O)o3)[nH]c2cc1C,x,x,-2.5%,x,x,-5.3
O=C(NC(=S)Nc1cccc2cc(O)ccc12)c1ccco1,x,x,-18.0%,x,x,0.7
CN(Cc1ccccc1)C(=O)C1CCN(S(=O)(=O)c2cccc3nonc23)CC1,x,x,20.0%,x,x,0.6
O=C(NC(=S)N1CCN(c2ccccn2)CC1)c1ccco1,11.3%,6.3%,-27.1%,11.2µM*,-1.3%,1.4
COc1ccc(-c2nnn(CC(=O)c3ccc4c(c3)OCCO4)n2)cc1OC,-20.1%[46.1 µM],2.1%,-0.7%,28.2µM*,16.7%,-0.8
O=C(Nc1ccccc1)N1CCC(C(=O)N2CCCC(C(F)(F)F)C2)CC1 (configuration not stated),x,x,19.5%,x,x,x
CC(C)CNC(=O)C(=O)NNC(=O)c1ccco1,-6.9%,-1.9%,4.0%,2.4%,5.1%,1.7
Cc1ccc2c(CSc3nc4ccccc4c(=O)n3CCCO)cc(=O)oc2c1C,u,-24.2%,-16.1%,12.6µM*,-0.5%,0.6
COCCn1c(SCc2c(F)cccc2Cl)nc2c1c(=O)[nH]c(=O)n2C,-12.7%[46.1 µM],7.7%,-16.3%,25.1µM*,6.2%,6.1
O=c1cc(O)n(-c2ccccc2)c(=S)[nH]1,-1.0%[46.1 µM],-10.7%,35.5µM*,u,62.1%,1.8
CS(=O)(=O)c1ccc2nc(NC(=O)CC3CCCC3)sc2c1,-11.4%[46.1 µM],-2.0%,-12.2%,u,20.1%,-0.7
Nc1ccc(SC(F)(F)F)cc1,12.4%,u,-3.7%,20µM*,17.5%,1.1
Cc1ccc(S(=O)(=O)NCC(=O)OCc2ccccc2Br)cc1,-19.3%,3.6%,1.0%,u,0.7%,-0.9
O=C(CCl)Nc1cccc(-c2cnc3ccccc3n2)c1,-24.1%[46.1 µM],-8.4%,-10.4%,0.891µM*,5.0%,0.9
CCc1cc[n+](C2=C([O-])c3ccccc3C(=O)/C2=N\S(=O)(=O)c2cccs2)cc1,-16.1%,u,11.1%,u,33.3%,-55.4*
CCOc1ccc(CC(=O)NNC(=O)/C=C/C(=O)O)cc1,-12.8%,-1.0%,u,u,-7.2%,-2.2
Cc1cccc(OCC(=O)NCCCNC(=O)c2ccncc2)c1,x,x,15.6%,x,x,x
O=C(O)CCCn1c(=S)[nH]c2c(sc3ccc([N+](=O)[O-])cc32)c1=O,8.5%,-10.7%,44.7µM*,-4.8%,-20.7%,5.8
COc1cccc(C(=O)NC(=S)Nc2ccccc2N2CCCC2)c1,45.4%,-4.9%,25.1µM*,u,24.5%,-1.4
CCc1nc(N[C@H](C(=O)O)C(C)C)c2oc3ccccc3c2n1,8.2%,-5.8%,12.3%,0.794µM*,5.2%,10.0

# From PubChem BioAssay
